Activity calls are given as the source filed them.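 Rule for the calls, unless noted: active = compounds lowering colon cancer cell viability after pretreatment blocking the GSK3B kinase; inactive = the rest.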
Experiment: stimulators of insulin release from INS-1E, primary screen, cell-based, 5 mM glucose, NPC library (AID 1117329;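 active = compound raises insulin release from rat beta cells at 5 mM glucose, no numeric limit stated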; note: reference of the scale not given here)
Settings: rat INS-1E insulin secretion, at 10 µM, active compounds read high

Row | SMILES | insulin secretion stimulation
1 | CCCCN(CCCC)CCC(O)c1cc2c(Cl)cc(Cl)cc2c2cc(C(F)(F)F)ccc12 (stereo unspecified) | 0.4% (inactive)
2 | CCC(=O)O[C@]1(C(=O)SCF)[C@H](C)C[C@H]2[C@@H]3C[C@H](F)C4=CC(=O)C=C[C@]4(C)[C@@]3(F)[C@@H](O)C[C@@]21C | 0.4% (inactive)
3 | CC1(C)O[C@@H]2C[C@H]3[C@@H]4C[C@H](F)C5=CC(=O)C=C[C@]5(C)[C@@]4(F)[C@@H](O)C[C@]3(C)[C@]2(C(=O)CO)O1 | 0.7% (inactive)
4 | NC(N)=NC(=O)Cc1c(Cl)cccc1Cl | -2.2% (inactive)
5 | Cc1cn[nH]c1 | 0.4% (inactive)
6 | NS(=O)(=O)c1cc2c(cc1Cl)NC(C1CC3C=CC1C3)NS2(=O)=O (stereo unspecified) | -1% (inactive)
7 | CC(=O)O[C@H]1C[C@@H]2CC[C@@H]3[C@H](CC[C@@]4(C)[C@H]3C[C@H]([N+]3(C)CCCCC3)[C@@H]4OC(C)=O)[C@@]2(C)C[C@@H]1N1CCCCC1 | 0.6% (inactive)
8 | CCCCNc1c(C(=O)OCC)c(C)nc2c1cnn2CC | 6.8% (inactive)
9 | C#C[C@]1(O)CC[C@H]2[C@@H]3[C@H](C)CC4=C(CCC(=O)C4)[C@H]3CC[C@@]21C | -2.8% (inactive)
10 | NCCS(=O)(=O)O | 2.6% (inactive)
11 | C#C[C@]1(O)CC[C@H]2[C@@H]3CCc4cc(O)ccc4[C@H]3CC[C@@]21C | 10.3% (inactive)
12 | C#C[C@]1(O)CC[C@H]2[C@@H]3CCc4cc(OC)ccc4[C@H]3CC[C@@]21C | 0.5% (inactive)
13 | O=C(O)CSCC(=O)NC1CCSC1=O (stereo unspecified) | -1.9% (inactive)
14 | COc1ncnc(NS(=O)(=O)c2ccc(N)cc2)c1OC | 0.1% (inactive)
15 | COc1cc2c(N3CCN(C(=O)Nc4ccc(OC(C)C)cc4)CC3)ncnc2cc1OCCCN1CCCCC1 | 7% (inactive)
16 | Cc1cc2c(C(C)C)c(O)c(O)c(C=O)c2c(O)c1-c1c(C)cc2c(C(C)C)c(O)c(O)c(C=O)c2c1O | 0.5% (inactive)
17 | Oc1ccc(OCc2ccccc2)cc1 | -0.6% (inactive)
18 | C[n+]1c2cc(N)ccc2cc2ccc(N)cc21 (tested in a mixture with another compound) | 0.4% (inactive)
19 | CCOC(=O)O[C@]1(C(=O)OCCl)CC[C@H]2[C@@H]3CCC4=CC(=O)C=C[C@]4(C)[C@H]3[C@@H](O)C[C@@]21C | 7% (inactive)

Row | SMILES | insulin secretion stimulation
20 | Cc1nc(-c2ccc(OCC(C)C)c(C#N)c2)sc1C(=O)O | 3.8% (inactive)
21 | COc1cc(C(=O)OCCCN2CCCN(CCCOC(=O)c3cc(OC)c(OC)c(OC)c3)CC2)cc(OC)c1OC | 79.2% (active)
22 | Cc1cnc(C(=O)O)c[n+]1[O-] | 3.6% (inactive)
23 | COC(=O)[C@H]1[C@H]2C[C@@H]3c4[nH]c5cc(OC)ccc5c4CCN3C[C@H]2C[C@@H](OC(=O)c2cc(OC)c(OC)c(OC)c2)[C@@H]1OC | -0.3% (inactive)
24 | CO[C@@H]1[C@@H](OC(N)=O)[C@@H](O)[C@H](Oc2ccc3c(O)c(NC(=O)c4ccc(O)c(CC=C(C)C)c4)c(=O)oc3c2C)OC1(C)C | -0.3% (inactive)
25 | COCCCOc1cc(C[C@@H](C[C@H](N)[C@@H](O)C[C@H](C(=O)NCC(C)(C)C(N)=O)C(C)C)C(C)C)ccc1OC | 0.9% (inactive)
26 | CN1CCN2c3ccccc3Cc3ccccc3C2C1 (stereo unspecified) | 43.4% (active)
27 | C[C@@H]1CN(c2c(F)c(N)c3c(=O)c(C(=O)O)cn(C4CC4)c3c2F)C[C@H](C)N1 | 2.1% (inactive)
28 | O=NN(CCCl)C(=O)NC1CCCCC1 | -0.3% (inactive)
29 | CNC[C@H](O)[C@@H](O)[C@H](O)[C@H](O)CO | 0.7% (inactive)
30 | CCC(C)n1ncn(-c2ccc(N3CCN(c4ccc(OC[C@H]5CO[C@](Cn6cncn6)(c6ccc(Cl)cc6Cl)O5)cc4)CC3)cc2)c1=O (stereo partly specified) | 0.4% (inactive)
31 | O=P(O)(O)C(O)(Cc1cccnc1)P(=O)(O)O | -1.8% (inactive)
32 | CN(C)c1ccc2nc3ccc(=[N+](C)C)cc-3sc2c1 | -1.1% (inactive)
33 | CC1=C(C)C(=O)C(C(CCCCCC(=O)O)c2ccccc2)=C(C)C1=O (stereo unspecified) | -0.1% (inactive)
34 | C#CCN[C@@H]1CCc2ccccc21 | 2.6% (inactive)
35 | CCCCCN(C)CCC(O)(P(=O)(O)O)P(=O)(O)O | 7.6% (inactive)
36 | Cc1c[nH]c2ccccc12 | -2.3% (inactive)
37 | CC(C)(C)NC(=O)[C@H]1CC[C@H]2[C@@H]3CC[C@H]4NC(=O)C=C[C@]4(C)[C@H]3CC[C@]12C | 0.6% (inactive)
38 | O=C(O)CN1C(=O)c2cccc3cccc(c23)C1=O | -1.8% (inactive)

Experiment: growth inhibition of GSK3B-pretreated HCT116 cells – cell-based, CellTiter-Glo, 0.2 to 20 µM (AID 1117336)
Settings: HCT116 viability after GSK3B inhibitor, at 20 µM, active compounds read high

Row | SMILES | viability decrease
39 | CCCCN(CCCC)CCC(O)c1cc2c(Cl)cc(Cl)cc2c2cc(C(F)(F)F)ccc12 (stereo unspecified) | 99.2% (active)
40 | CCC(=O)O[C@]1(C(=O)SCF)[C@H](C)C[C@H]2[C@@H]3C[C@H](F)C4=CC(=O)C=C[C@]4(C)[C@@]3(F)[C@@H](O)C[C@@]21C | -30.2% (inactive)
41 | CC1(C)O[C@@H]2C[C@H]3[C@@H]4C[C@H](F)C5=CC(=O)C=C[C@]5(C)[C@@]4(F)[C@@H](O)C[C@]3(C)[C@]2(C(=O)CO)O1 | -12.2% (inactive)
42 | NC(N)=NC(=O)Cc1c(Cl)cccc1Cl | 16.7% (inactive)
43 | Cc1cn[nH]c1 | 20.3% (inactive)
44 | NS(=O)(=O)c1cc2c(cc1Cl)NC(C1CC3C=CC1C3)NS2(=O)=O (stereo unspecified) | -17% (inactive)
45 | CC(=O)O[C@H]1C[C@@H]2CC[C@@H]3[C@H](CC[C@@]4(C)[C@H]3C[C@H]([N+]3(C)CCCCC3)[C@@H]4OC(C)=O)[C@@]2(C)C[C@@H]1N1CCCCC1 | -4.1% (inactive)
46 | CCCCNc1c(C(=O)OCC)c(C)nc2c1cnn2CC | 93.3% (active)
47 | C#C[C@]1(O)CC[C@H]2[C@@H]3[C@H](C)CC4=C(CCC(=O)C4)[C@H]3CC[C@@]21C | 45.5% (inactive)
48 | NCCS(=O)(=O)O | -1.3% (inactive)
49 | C#C[C@]1(O)CC[C@H]2[C@@H]3CCc4cc(O)ccc4[C@H]3CC[C@@]21C | 45.9% (inactive)
50 | C#C[C@]1(O)CC[C@H]2[C@@H]3CCc4cc(OC)ccc4[C@H]3CC[C@@]21C | 1.9% (inactive)
51 | O=C(O)CSCC(=O)NC1CCSC1=O (stereo unspecified) | -4% (inactive)
52 | COc1ncnc(NS(=O)(=O)c2ccc(N)cc2)c1OC | -6.5% (inactive)
53 | COc1cc2c(N3CCN(C(=O)Nc4ccc(OC(C)C)cc4)CC3)ncnc2cc1OCCCN1CCCCC1 | 75.1% (active)
54 | Cc1cc2c(C(C)C)c(O)c(O)c(C=O)c2c(O)c1-c1c(C)cc2c(C(C)C)c(O)c(O)c(C=O)c2c1O | 82% (active)
55 | Oc1ccc(OCc2ccccc2)cc1 | -36.6% (inactive)
56 | C[n+]1c2cc(N)ccc2cc2ccc(N)cc21 (tested in a mixture with another compound) | 70.5% (active)
57 | CCOC(=O)O[C@]1(C(=O)OCCl)CC[C@H]2[C@@H]3CCC4=CC(=O)C=C[C@]4(C)[C@H]3[C@@H](O)C[C@@]21C | 12.3% (inactive)

Row | SMILES | viability decrease
58 | Cc1nc(-c2ccc(OCC(C)C)c(C#N)c2)sc1C(=O)O | 25.8% (inactive)
59 | COc1cc(C(=O)OCCCN2CCCN(CCCOC(=O)c3cc(OC)c(OC)c(OC)c3)CC2)cc(OC)c1OC | 38.2% (inactive)
60 | Cc1cnc(C(=O)O)c[n+]1[O-] | -16.5% (inactive)
61 | COC(=O)[C@H]1[C@H]2C[C@@H]3c4[nH]c5cc(OC)ccc5c4CCN3C[C@H]2C[C@@H](OC(=O)c2cc(OC)c(OC)c(OC)c2)[C@@H]1OC | 24.4% (inactive)
62 | CO[C@@H]1[C@@H](OC(N)=O)[C@@H](O)[C@H](Oc2ccc3c(O)c(NC(=O)c4ccc(O)c(CC=C(C)C)c4)c(=O)oc3c2C)OC1(C)C | -78.9% (inactive)
63 | COCCCOc1cc(C[C@@H](C[C@H](N)[C@@H](O)C[C@H](C(=O)NCC(C)(C)C(N)=O)C(C)C)C(C)C)ccc1OC | -5.3% (inactive)
64 | CN1CCN2c3ccccc3Cc3ccccc3C2C1 (stereo unspecified) | 6.5% (inactive)
65 | C[C@@H]1CN(c2c(F)c(N)c3c(=O)c(C(=O)O)cn(C4CC4)c3c2F)C[C@H](C)N1 | 13.2% (inactive)
66 | O=NN(CCCl)C(=O)NC1CCCCC1 | 11.8% (inactive)
67 | CNC[C@H](O)[C@@H](O)[C@H](O)[C@H](O)CO | -9.2% (inactive)
68 | CCC(C)n1ncn(-c2ccc(N3CCN(c4ccc(OC[C@H]5CO[C@](Cn6cncn6)(c6ccc(Cl)cc6Cl)O5)cc4)CC3)cc2)c1=O (stereo partly specified) | 68.8% (active)
69 | O=P(O)(O)C(O)(Cc1cccnc1)P(=O)(O)O | 5.7% (inactive)
70 | CN(C)c1ccc2nc3ccc(=[N+](C)C)cc-3sc2c1 | 98.6% (active)
71 | CC1=C(C)C(=O)C(C(CCCCCC(=O)O)c2ccccc2)=C(C)C1=O (stereo unspecified) | 20.4% (inactive)
72 | C#CCN[C@@H]1CCc2ccccc21 | -29.8% (inactive)
73 | CCCCCN(C)CCC(O)(P(=O)(O)O)P(=O)(O)O | 1.9% (inactive)
74 | Cc1c[nH]c2ccccc12 | 3.8% (inactive)
75 | CC(C)(C)NC(=O)[C@H]1CC[C@H]2[C@@H]3CC[C@H]4NC(=O)C=C[C@]4(C)[C@H]3CC[C@]12C | 5.3% (inactive)
76 | O=C(O)CN1C(=O)c2cccc3cccc(c23)C1=O | -2.7% (inactive)

From PubChem BioAssay
